We go through one sequence from article PMC7862700, “An all-to-all approach to the identification of sequence-specific readers for epigenetic DNA modifications on cytosine”.

Holding throughout (test): DAPPL (digital affinity profiling via proximity ligation, sequencing); 10 mM Tris-HCl pH 7.5, 50 mM NaCl, 1 mM DTT, 4% glycerol, room temperature, 30 min; GST-TFs on glutathione beads, 16-mer random dsDNA library, 0.1% formaldehyde crosslink after washing; high values mean tight binding
Holding throughout (details): protein: recombinant; tags: N-terminal GST; dsDNA, one strand shown

In one assay the target is T1, FLI1 (Homo sapiens, UniProt Q01543 1-452).
T1 sequence: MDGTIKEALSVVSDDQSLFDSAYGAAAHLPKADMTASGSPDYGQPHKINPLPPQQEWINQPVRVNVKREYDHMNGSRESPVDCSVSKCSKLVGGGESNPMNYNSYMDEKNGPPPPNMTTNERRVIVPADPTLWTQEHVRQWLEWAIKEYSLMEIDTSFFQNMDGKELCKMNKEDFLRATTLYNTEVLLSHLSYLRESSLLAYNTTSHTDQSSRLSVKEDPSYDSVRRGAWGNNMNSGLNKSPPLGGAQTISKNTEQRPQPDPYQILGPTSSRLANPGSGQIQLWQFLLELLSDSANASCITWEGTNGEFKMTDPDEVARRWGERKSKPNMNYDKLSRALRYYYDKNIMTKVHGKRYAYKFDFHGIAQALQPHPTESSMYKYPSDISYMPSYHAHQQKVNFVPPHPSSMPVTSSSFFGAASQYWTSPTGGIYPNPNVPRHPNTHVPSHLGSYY
In a few lines:
(§1)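 Pools were built from human transcription factors expressed in yeast as GST fusions, captured on glutathione beads and DNA-barcoded, along with a tag-only sample. Incubation with 200 nmole of a 16-mer random double-stranded DNA library lasted 30 min at room temperature in Tris/NaCl/DTT/glycerol buffer, and was followed by washing, 0.1% formaldehyde crosslinking, proximity ligation, PCR amplification and Illumina NextSeq500 sequencing. Binding signal is the quotient of each hexamer's read frequency for a factor and its frequency for the tag-only sample.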

The target in a further assay is T2, ELK1 (Homo sapiens, UniProt P19419 1-428).
T2 sequence: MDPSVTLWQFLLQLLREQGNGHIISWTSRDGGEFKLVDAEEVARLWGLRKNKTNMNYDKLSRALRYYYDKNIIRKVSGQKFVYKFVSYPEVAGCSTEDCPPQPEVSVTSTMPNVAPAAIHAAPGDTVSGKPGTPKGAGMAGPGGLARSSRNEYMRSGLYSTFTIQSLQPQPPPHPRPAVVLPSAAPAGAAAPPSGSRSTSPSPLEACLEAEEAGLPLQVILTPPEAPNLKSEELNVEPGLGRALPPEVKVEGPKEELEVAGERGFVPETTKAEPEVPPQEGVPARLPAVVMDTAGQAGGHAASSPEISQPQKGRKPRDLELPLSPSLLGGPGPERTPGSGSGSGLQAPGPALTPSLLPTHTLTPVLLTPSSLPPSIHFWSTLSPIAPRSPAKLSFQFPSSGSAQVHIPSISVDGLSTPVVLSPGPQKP
In a few lines:
as §1

A further assay addresses T3, GABPA (Homo sapiens, UniProt Q06546 1-454).
T3 sequence: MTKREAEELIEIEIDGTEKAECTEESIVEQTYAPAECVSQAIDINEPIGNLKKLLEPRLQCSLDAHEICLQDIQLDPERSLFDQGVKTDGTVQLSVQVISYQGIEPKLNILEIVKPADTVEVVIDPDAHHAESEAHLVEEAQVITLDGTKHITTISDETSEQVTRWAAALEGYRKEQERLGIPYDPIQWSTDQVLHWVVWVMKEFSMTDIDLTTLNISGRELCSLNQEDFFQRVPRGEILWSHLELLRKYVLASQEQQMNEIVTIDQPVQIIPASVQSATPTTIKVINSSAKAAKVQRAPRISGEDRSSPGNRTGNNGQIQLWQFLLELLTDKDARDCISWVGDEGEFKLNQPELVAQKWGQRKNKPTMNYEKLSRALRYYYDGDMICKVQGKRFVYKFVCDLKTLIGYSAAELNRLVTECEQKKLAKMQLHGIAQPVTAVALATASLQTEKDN
A digest of the protocol:
as §1

The target of a further assay is T4, ERG (Homo sapiens, UniProt P11308 1-479).
T4 sequence: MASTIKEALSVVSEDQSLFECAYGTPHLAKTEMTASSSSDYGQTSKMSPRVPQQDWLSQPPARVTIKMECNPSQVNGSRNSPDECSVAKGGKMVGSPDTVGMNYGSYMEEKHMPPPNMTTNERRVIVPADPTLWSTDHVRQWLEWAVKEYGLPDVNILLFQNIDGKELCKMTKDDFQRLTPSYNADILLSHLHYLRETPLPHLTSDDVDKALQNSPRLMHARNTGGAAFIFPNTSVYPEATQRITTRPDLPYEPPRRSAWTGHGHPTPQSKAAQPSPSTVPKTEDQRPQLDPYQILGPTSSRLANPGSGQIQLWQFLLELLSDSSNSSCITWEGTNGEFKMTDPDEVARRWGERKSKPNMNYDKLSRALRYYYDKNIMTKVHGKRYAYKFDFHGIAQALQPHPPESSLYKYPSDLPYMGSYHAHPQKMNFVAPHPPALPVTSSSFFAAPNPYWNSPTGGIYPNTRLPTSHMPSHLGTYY
A digest of the protocol: as §1

The next assay has as its target ELF1 (Homo sapiens, UniProt P32519 1-619). A digest of the protocol:
as §1

For the next assay, the target named is T5, EHF (Homo sapiens, UniProt Q9NZC4 1-300).
T5 sequence: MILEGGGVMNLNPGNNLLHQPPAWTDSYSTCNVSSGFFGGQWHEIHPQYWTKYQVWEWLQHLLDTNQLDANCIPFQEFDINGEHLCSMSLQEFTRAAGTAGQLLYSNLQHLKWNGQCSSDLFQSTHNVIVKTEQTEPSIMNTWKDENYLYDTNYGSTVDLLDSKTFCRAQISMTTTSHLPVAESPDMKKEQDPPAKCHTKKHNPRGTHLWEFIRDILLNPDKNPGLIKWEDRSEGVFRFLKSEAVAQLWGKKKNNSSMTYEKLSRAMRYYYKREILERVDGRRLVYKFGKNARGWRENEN
In a few lines: as §1

Another assay concerns the target SPI1 (Homo sapiens, UniProt P17947 1-270). A digest of the protocol: as §1
The target of the next assay is SPIB (Homo sapiens, UniProt Q01892 1-262). A digest of the protocol: as §1
SPIB, sequence (Q01892 whole entry): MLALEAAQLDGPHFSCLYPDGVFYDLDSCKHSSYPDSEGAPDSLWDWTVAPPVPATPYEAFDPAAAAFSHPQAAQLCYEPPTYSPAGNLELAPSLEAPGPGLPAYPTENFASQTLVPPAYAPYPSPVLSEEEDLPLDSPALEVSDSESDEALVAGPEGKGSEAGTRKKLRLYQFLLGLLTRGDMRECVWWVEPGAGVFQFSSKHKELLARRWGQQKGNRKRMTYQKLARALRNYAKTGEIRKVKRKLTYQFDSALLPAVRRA
For the next assay, the target named is T6, ELK3 (Homo sapiens, UniProt P41970 1-407).
T6 sequence: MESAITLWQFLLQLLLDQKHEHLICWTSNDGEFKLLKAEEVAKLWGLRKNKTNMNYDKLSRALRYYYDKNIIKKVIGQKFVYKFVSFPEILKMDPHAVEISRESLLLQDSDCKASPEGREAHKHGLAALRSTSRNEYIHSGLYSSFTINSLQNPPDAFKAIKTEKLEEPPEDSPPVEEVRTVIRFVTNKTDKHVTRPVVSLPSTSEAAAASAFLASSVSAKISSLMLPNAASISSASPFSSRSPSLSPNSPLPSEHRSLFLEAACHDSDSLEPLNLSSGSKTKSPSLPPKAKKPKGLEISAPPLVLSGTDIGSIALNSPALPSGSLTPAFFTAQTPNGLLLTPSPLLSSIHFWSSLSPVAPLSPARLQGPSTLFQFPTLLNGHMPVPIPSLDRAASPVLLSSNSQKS
A digest of the protocol:
as §1

ELF1, sequence (P32519 whole entry): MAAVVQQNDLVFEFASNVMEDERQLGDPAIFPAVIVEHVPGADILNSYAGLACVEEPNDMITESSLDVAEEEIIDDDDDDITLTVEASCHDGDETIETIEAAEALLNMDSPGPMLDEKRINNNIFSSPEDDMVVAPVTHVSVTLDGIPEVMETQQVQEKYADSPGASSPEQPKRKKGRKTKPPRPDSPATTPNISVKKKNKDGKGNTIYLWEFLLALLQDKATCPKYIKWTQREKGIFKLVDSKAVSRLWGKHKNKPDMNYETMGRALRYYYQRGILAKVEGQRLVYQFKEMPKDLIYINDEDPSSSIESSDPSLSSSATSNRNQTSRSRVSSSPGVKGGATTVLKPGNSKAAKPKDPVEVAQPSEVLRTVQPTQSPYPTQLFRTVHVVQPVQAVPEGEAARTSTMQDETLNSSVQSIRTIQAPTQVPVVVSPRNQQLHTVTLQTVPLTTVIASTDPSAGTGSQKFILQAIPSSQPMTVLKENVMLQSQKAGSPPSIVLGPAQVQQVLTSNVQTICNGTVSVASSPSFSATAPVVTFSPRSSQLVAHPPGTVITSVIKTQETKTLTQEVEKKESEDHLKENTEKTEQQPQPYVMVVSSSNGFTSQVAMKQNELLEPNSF

As to TCCCCA, the binding signal with FLI1 was 1.38 fold enrichment (6-mer frequency, TF over GST control); with ELK1, 1.29 fold enrichment (6-mer frequency, TF over GST control); with GABPA, 1.21 fold enrichment (6-mer frequency, TF over GST control); with ERG it was 1.42 fold enrichment (6-mer frequency, TF over GST control); with ELF1 it was 1.39 fold enrichment (6-mer frequency, TF over GST control); in the assay with EHF, 1.45 fold enrichment (6-mer frequency, TF over GST control). In addition, the binding signal was 1.63 fold enrichment (6-mer frequency, TF over GST control) with SPI1; 1.16 fold enrichment (6-mer frequency, TF over GST control) with SPIB; 1.34 fold enrichment (6-mer frequency, TF over GST control) with ELK3.
